Active and inactive are the calls of the source. Calls come from the whole dose curve.
Potency is the fitted concentration of half-maximal effect.

The first assay can be described thus: qHTS drug screen for cell cycle checkpoint inhibitors in PARPi-resistant BRCA-mutant ovarian cancer cell lines. (AID 1963452). The conditions noted are these: PEO1/OlaR viability, CellTiter-Glo luminescence, 96 h. In short, it runs like this: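 PEO1, PEO4 and PEO1/OlaR ovarian cancer cells, 600 per well, exposed 96 h at 37C to a dilution series. Viability read by CellTiter-Glo luminescence, normalized to DMSO and empty wells; activity summarized as Z-AUC.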
In general terms: In qHTS, concentration-response curves come from the screen itself.
Turning to `COCCn1c2c([n+](Cc3cnccn3)c1C)C(=O)c1ccccc1C2=O`, the Potency is 49 nM (active).

`CCc1c2c(nc3ccc(O)cc13)-c1cc3c(c(=O)n1C2)COC(=O)[C@]3(O)CC`: the Potency is 6.2 nM (active).

Turning to `O=C(Nc1cn[nH]c1-c1nc2ccc(CN3CCOCC3)cc2[nH]1)NC1CC1`, the Potency is 871 nM (active).

Consider `CC(C)[C@H](C(=O)Nc1ccc(C(=O)NO)cc1)c1ccccc1`, for which the Potency is 1380 nM (active).

For `C#Cc1cccc(Nc2ncnc3cc(OC)c(OCCCCCCC(=O)NO)cc23)c1`, the Potency was 616 nM (active).

As for `CC[C@@]1(O)C(=O)OCc2c1cc1n(c2=O)Cc2cc3cc(O)ccc3nc2-1`, the Potency was 38.9 nM (active).

In the case of `COc1cccc2nc(-c3cccs3)nc(NN3C(=O)C=C(C)C3=O)c12`, the Potency is 4360 nM (active).

Still in this assay, the particulars now being: PEO1/OlaR viability, CellTiter-Glo luminescence, 96 h; stronger effect = lower value.
In the case of `O=C(Nc1nc2cccc(-c3ccc(CN4CCS(=O)(=O)CC4)cc3)n2n1)C1CC1`, the Z-AUC was 0.985 (inactive).

In the case of `CNC(=O)c1c(F)cccc1Nc1nc(Nc2cc3c(cc2OC)CCN3C(=O)CN(C)C)nc2[nH]ccc12`, the Z-AUC was -0.375 (inactive).

Take `CC(C)CC(=O)Nc1n[nH]c2c1CN(C(=O)C1CCN(C)CC1)C2(C)C`: the Z-AUC is -0.913 (inactive).

With `COc1cc2c(cc1-c1c(C)noc1C)ncc1[nH]c(=O)n([C@H](C)c3ccccn3)c12`, the Z-AUC is -1.31 (inactive).

Regarding `Nc1nc(Nc2ccc(S(N)(=O)=O)cc2)nn1C(=O)c1c(F)cccc1F`, the Z-AUC is 0.423 (inactive).

Consider `NC(=O)c1c(OCc2c(F)cc(Br)cc2F)nsc1NC(=O)NCCCCN1CCCC1`, for which the Z-AUC was 0.49 (inactive).

In the case of `CCOC(=O)C1=C(C)NC2=C(C(=O)CC(C)(C)C2)C1c1ccc(-c2ccccc2)cc1` (stereo not given), the Z-AUC was 0.483 (inactive).

As for `Nc1cc(C(F)(F)F)c(-c2cc(N3CCOCC3)nc(N3CCOCC3)n2)cn1`, the Z-AUC is -2.03 (inactive).

In the case of `C[C@@]12O[C@@H](C[C@]1(O)CO)n1c3ccccc3c3c4c(c5c6ccccc6n2c5c31)CNC4=O`, the Z-AUC was -1.24 (inactive).

Regarding `CNC(=O)c1cc(Oc2ccc(NC(=O)Nc3cc(C(C)(C)C)nn3-c3ccc4ncccc4c3)c(F)c2)ccn1`, the Z-AUC was 0.924 (inactive).

Regarding `O=C(CCCCCCC(=O)Nc1ccc([C@H]2O[C@@H](CSc3nc(-c4ccccc4)c(-c4ccccc4)o3)C[C@@H](c3ccc(CO)cc3)O2)cc1)NO`, the Z-AUC was 0.612 (inactive).

Consider `O=C(NCCCNc1nc(Nc2cccc(NC(=O)N3CCCC3)c2)ncc1I)c1cccs1`, for which the Z-AUC was 1.15 (inactive).

Turning to `NC1(Cc2ccc(Cl)cc2)CCN(c2ncnc3[nH]ccc23)CC1`, the Z-AUC was -0.805 (inactive).

In the case of `COC(=O)Nc1ccc(-c2nc(N3CCOCC3)c3cnn(C4CCN(Cc5cccnc5)CC4)c3n2)cc1`, the Z-AUC was -0.964 (inactive).

With `CN1CCN(Cc2ccc(NC(=O)Nc3ccc(Oc4cc(NC(=O)C5CC5)ncn4)cc3)cc2C(F)(F)F)CC1`, the Z-AUC is -1.5 (inactive).

Consider `C=CC(=O)Nc1cc2c(Nc3ccc(F)c(Cl)c3)ncnc2cc1OCCCN1CCOCC1`, for which the Z-AUC is -0.343 (inactive).

In the case of `O=C(Cc1ccc(-c2ccc(OCCN3CCOCC3)cc2)cn1)NCc1ccccc1`, the Z-AUC was -0.749 (inactive).

As for `CC(C)c1ccc(Cn2ccc3c4c(N)nc(NC5CC5)nc4ccc32)cc1`, the Z-AUC was -1.65 (inactive).

Consider `COCCOc1ccc2c(c1)ncn2-c1ccc2cccc(N3CCC(N)CC3)c2n1`, for which the Z-AUC was 0.074 (inactive).

As for `Cc1ccc(-c2ncn(-c3ccc(Nc4nccc(-c5cccc(N6CCOCC6)c5)n4)cc3)n2)cn1`, the Z-AUC is -1.4 (inactive).

Consider `c1cc(-c2cnn3cc(-c4ccc(OCCN5CCCCC5)cc4)cnc23)ccn1`, for which the Z-AUC is 0.293 (inactive).

`CC(C)c1cnn2c(NCc3ccccc3)cc(N[C@@H](CO)[C@H](O)CO)nc12`: the Z-AUC was -1.87 (inactive).

For `C[C@@H](Oc1cc(-c2cnn(C3CCNCC3)c2)cnc1N)c1c(Cl)ccc(F)c1Cl`, the Z-AUC is 0.111 (inactive).

Staying with this assay, now noted: PEO1/OlaR viability, CellTiter-Glo luminescence, 96 h; measured here: PEO1 parental Z-AUC; stronger effect = lower value.
For the compound `O=C(Nc1nc2cccc(-c3ccc(CN4CCS(=O)(=O)CC4)cc3)n2n1)C1CC1`, the Z-AUC stood at 0.544.

Turning to `COCCn1c2c([n+](Cc3cnccn3)c1C)C(=O)c1ccccc1C2=O`, the Z-AUC is -3.26.

As for `CCc1c2c(nc3ccc(O)cc13)-c1cc3c(c(=O)n1C2)COC(=O)[C@]3(O)CC`, the Z-AUC was -3.8.

For `CNC(=O)c1c(F)cccc1Nc1nc(Nc2cc3c(cc2OC)CCN3C(=O)CN(C)C)nc2[nH]ccc12`, the Z-AUC is -0.266.

Consider `CC(C)CC(=O)Nc1n[nH]c2c1CN(C(=O)C1CCN(C)CC1)C2(C)C`, for which the Z-AUC is -0.186.

Regarding `COc1cc2c(cc1-c1c(C)noc1C)ncc1[nH]c(=O)n([C@H](C)c3ccccn3)c12`, the Z-AUC is -1.04.

With `Nc1nc(Nc2ccc(S(N)(=O)=O)cc2)nn1C(=O)c1c(F)cccc1F`, the Z-AUC is -0.334.

`NC(=O)c1c(OCc2c(F)cc(Br)cc2F)nsc1NC(=O)NCCCCN1CCCC1`: the Z-AUC stood at 0.803.

For `CCOC(=O)C1=C(C)NC2=C(C(=O)CC(C)(C)C2)C1c1ccc(-c2ccccc2)cc1` (stereo not given), the Z-AUC came out at 0.756.

Turning to `Nc1cc(C(F)(F)F)c(-c2cc(N3CCOCC3)nc(N3CCOCC3)n2)cn1`, the Z-AUC is -1.2.

For the compound `O=C(Nc1cn[nH]c1-c1nc2ccc(CN3CCOCC3)cc2[nH]1)NC1CC1`, the Z-AUC was -1.15.

Take `C[C@@]12O[C@@H](C[C@]1(O)CO)n1c3ccccc3c3c4c(c5c6ccccc6n2c5c31)CNC4=O`: the Z-AUC is -0.538.

With `CNC(=O)c1cc(Oc2ccc(NC(=O)Nc3cc(C(C)(C)C)nn3-c3ccc4ncccc4c3)c(F)c2)ccn1`, the Z-AUC was determined as 1.09.

With `O=C(CCCCCCC(=O)Nc1ccc([C@H]2O[C@@H](CSc3nc(-c4ccccc4)c(-c4ccccc4)o3)C[C@@H](c3ccc(CO)cc3)O2)cc1)NO`, the Z-AUC worked out at 1.26.

In the case of `O=C(NCCCNc1nc(Nc2cccc(NC(=O)N3CCCC3)c2)ncc1I)c1cccs1`, the Z-AUC was 1.02.

Consider `NC1(Cc2ccc(Cl)cc2)CCN(c2ncnc3[nH]ccc23)CC1`, for which the Z-AUC was -1.02.

Take `CC(C)[C@H](C(=O)Nc1ccc(C(=O)NO)cc1)c1ccccc1`: the Z-AUC is -1.53.

`COC(=O)Nc1ccc(-c2nc(N3CCOCC3)c3cnn(C4CCN(Cc5cccnc5)CC4)c3n2)cc1`: the Z-AUC was -0.853.

Take `C#Cc1cccc(Nc2ncnc3cc(OC)c(OCCCCCCC(=O)NO)cc23)c1`: the Z-AUC is -1.22.

As to `CN1CCN(Cc2ccc(NC(=O)Nc3ccc(Oc4cc(NC(=O)C5CC5)ncn4)cc3)cc2C(F)(F)F)CC1`, the Z-AUC is -2.15.

For `C=CC(=O)Nc1cc2c(Nc3ccc(F)c(Cl)c3)ncnc2cc1OCCCN1CCOCC1`, the Z-AUC was -0.823.

In the case of `O=C(Cc1ccc(-c2ccc(OCCN3CCOCC3)cc2)cn1)NCc1ccccc1`, the Z-AUC was -0.848.

For the compound `CC(C)c1ccc(Cn2ccc3c4c(N)nc(NC5CC5)nc4ccc32)cc1`, the Z-AUC is -2.21.

In the case of `COCCOc1ccc2c(c1)ncn2-c1ccc2cccc(N3CCC(N)CC3)c2n1`, the Z-AUC stood at 0.935.

With `Cc1ccc(-c2ncn(-c3ccc(Nc4nccc(-c5cccc(N6CCOCC6)c5)n4)cc3)n2)cn1`, the Z-AUC was -2.09.

Take `CC[C@@]1(O)C(=O)OCc2c1cc1n(c2=O)Cc2cc3cc(O)ccc3nc2-1`: the Z-AUC is -3.38.

Take `c1cc(-c2cnn3cc(-c4ccc(OCCN5CCCCC5)cc4)cnc23)ccn1`: the Z-AUC is 0.413.

Regarding `CC(C)c1cnn2c(NCc3ccccc3)cc(N[C@@H](CO)[C@H](O)CO)nc12`, the Z-AUC is -1.92.

With `C[C@@H](Oc1cc(-c2cnn(C3CCNCC3)c2)cnc1N)c1c(Cl)ccc(F)c1Cl`, the Z-AUC was -0.187.

`COc1cccc2nc(-c3cccs3)nc(NN3C(=O)C=C(C)C3=O)c12`: the Z-AUC was -1.8.

Values taken from PubChem BioAssay (NCATS).
